These results are taken from article PMC6212833.

Over roughly 2,000 compounds, “B-score” has its median near -0.0024; the highest 2% begin near 4. For the sample, the highest values were picked, then their nearest neighbours and some compounds at random.

In this experiment the test system is Balamuthia mandrillaris (ATCC PRA-291) trophozoites, axenic culture. The experiment in a line: primary screen, b score. Particulars: 20 µM. The procedure, abridged: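 Trophozoites (3,000/well) in axenic medium exposed to library drugs at 20 µM in 0.2% DMSO for 72 h; viability by CellTiter Glo luminescence at 2, 4 and 8 h. Controls: vehicle and freeze-thaw amoeba lysate; B-score corrects row, column and edge effects.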
With `CCN1CCN(c2cc3c(cc2F)c(=O)c(C(=O)O)cn3C2CC2)CC1`, the B-score was -2.37.
Take `CO/N=C(\C(=O)N[C@@H]1C(=O)N2C(C(=O)O)=C(COC(C)=O)CS[C@H]12)c1csc(N)n1`: the B-score is 2.94.
For the compound `N[C@@H](Cc1ccccc1)C(=O)O`, the B-score is recorded as -1.27.
Consider `C#CC1(O)CCC2C3CCC4=C/C(=N/O)CCC4C3CCC21CC` (stereo not drawn), for which the B-score is given as -0.44.
`CC(C)(O)c1ccccc1CC[C@@H](SCC1(CC(=O)O)CC1)c1cccc(/C=C/c2ccc3ccc(Cl)cc3n2)c1`: the B-score is recorded as -1.02.
As to `Oc1c(Cl)cc(Cl)cc1Sc1cc(Cl)cc(Cl)c1O`, the B-score was -2.1.
As for `CC(=O)OCC1=C(C(=O)O)N2C(=O)[C@@H](NC(=O)CC#N)[C@H]2SC1`, the B-score was -1.27.
On to `CC(=O)OCC1=C(C(=O)O)N2C(=O)[C@@H](NC(=O)CSc3ccncc3)[C@H]2SC1`, for which the B-score was -1.22.
`CC(=O)OCC1=C(C(=O)O)N2C(=O)[C@@H](NC(=O)Cc3cccs3)[C@H]2SC1`: the B-score came out at 4.7.
For `Cc1cn([C@H]2C[C@H](N=[N+]=[N-])[C@@H](CO)O2)c(=O)[nH]c1=O` [735592-L3], the B-score is given as -1.48.
For `CC(C)(C)NC(=O)[C@H]1C[C@@H]2CCCC[C@@H]2CN1C[C@@H](O)[C@H](Cc1ccccc1)NC(=O)[C@@H](CC(N)=O)NC(=O)c1ccc2ccccc2n1`, the B-score is -1.24.
`NC[C@@H]1O[C@H](O[C@@H]2[C@@H](CO)OC(O[C@@H]3[C@@H](O)[C@H](N)C[C@H](N)[C@H]3OC3O[C@H](CN)[C@@H](O)[C@H](O)[C@H]3N)[C@@H]2O)[C@H](N)[C@@H](O)[C@@H]1O` (stereo partly drawn) returned a B-score of 0.82.
Compound `CC[C@H]1OC(=O)[C@H](C)[C@@H](O[C@H]2C[C@@](C)(OC)[C@@H](O)[C@H](C)O2)[C@H](C)[C@@H](O[C@@H]2O[C@H](C)C[C@H](N(C)C)[C@H]2O)[C@](C)(O)C[C@@H](C)/C(=N\OCOCCOC)[C@H](C)[C@@H](O)[C@]1(C)O` came in with a B-score of 0.27.
With `CCC1=C(C)CN(C(=O)NCCc2ccc(S(=O)(=O)NC(=O)N[C@H]3CC[C@H](C)CC3)cc2)C1=O`, the B-score is given as 1.92.
In the case of `COCc1c(C(C)C)nc(C(C)C)c(/C=C/[C@@H](O)C[C@@H](O)CC(=O)O)c1-c1ccc(F)cc1`, the B-score was 13.3.
`CC(C)c1nc(N(C)S(C)(=O)=O)nc(-c2ccc(F)cc2)c1/C=C/[C@@H](O)C[C@@H](O)CC(=O)O` had a B-score of 3.13.
For the compound `O=C(O)C[C@H](O)C[C@H](O)/C=C/c1c(C2CC2)nc2ccccc2c1-c1ccc(F)cc1`, the B-score is listed as -0.609.
As to `CC[N+](CC)(CC)CCOc1cccc(OCC[N+](CC)(CC)CC)c1OCC[N+](CC)(CC)CC`, the B-score was 5.36.
The compound `CC(C)NCC(O)COc1cccc2ccccc12` (stereo not drawn) returned a B-score of 0.797.
As to `CC(C)NC[C@H](O)COc1cccc2ccccc12`, the B-score is -4.66.
Then `CC(Cc1ccccc1)(NC(=O)CN)c1ccccc1` (stereo not drawn), with 1.27.
Then `CC[C@H]1CN2CCC1C[C@@H]2[C@@H](O)c1ccnc2ccc(OC)cc12` (stereo partly drawn), with 0.0568; and `CCCCC1(COC(=O)CCC(=O)O)C(=O)N(c2ccccc2)N(c2ccccc2)C1=O`, with -1.04.
Turning to `O=C1CC[C@@H](N2C(=O)c3ccccc3C2=O)C(=O)N1`, the B-score was -1.22.
